# Assay results as given in PubChem BioAssay AID602233 (National Center for Advancing Translational Sciences (NCATS), 2012).
# The campaign covered roughly 380,000 compounds. About 170 (0.045%) were called active. Calls follow the shape of the dose curve; as a rule, active = well fitted inhibition curve with a large enough effect; inconclusive = small, poorly fitted or top-dose-only effect; inactive = no such curve, though single readings can be large or run the other way. The list comes from a sample in which actives are over-represented; it also holds similar structures and randomly drawn compounds. Where a call stands in place of a potency, no number is given.
# Target: Phosphoglycerate kinase, glycosomal (Trypanosoma brucei brucei) (UniProt P07378)
# Sequence (P07378 whole entry, looked up): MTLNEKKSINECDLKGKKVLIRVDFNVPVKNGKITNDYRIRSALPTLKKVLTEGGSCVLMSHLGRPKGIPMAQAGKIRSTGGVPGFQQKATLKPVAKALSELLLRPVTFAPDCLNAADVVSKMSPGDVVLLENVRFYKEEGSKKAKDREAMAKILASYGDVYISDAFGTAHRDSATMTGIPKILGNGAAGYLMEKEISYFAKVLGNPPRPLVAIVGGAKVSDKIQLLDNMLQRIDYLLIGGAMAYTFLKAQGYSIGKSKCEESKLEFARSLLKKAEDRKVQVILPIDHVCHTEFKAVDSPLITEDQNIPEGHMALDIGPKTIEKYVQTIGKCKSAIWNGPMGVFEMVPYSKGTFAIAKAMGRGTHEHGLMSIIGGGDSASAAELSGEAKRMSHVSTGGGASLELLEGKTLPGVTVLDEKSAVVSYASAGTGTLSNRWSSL
# Test: qHTS Assay to Find Inhibitors of Phosphoglycerate Kinase; also: nearly all actives have a fitted effect of over 60% in size
# Conditions: PGK/GAPDH coupled, Kinase-Glo luminescence, 60 min; series mostly up to 57.5 µM
# Procedure, shortened: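 Luminescent ATP detection (Kinase-Glo Plus) follows a 60-minute room-temperature incubation, with wells lacking PGK as controls. Buffer: 100 mM TEA (pH 7.6), 5 mM MgCl2, 0.01% Tween-20. Coupling enzyme GAPDH (100 nM final) supplies unstable 1,3-BPG in-well.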
row,Structure (SMILES),Potency
1,Cc1ccccc1OCc1ccc(-c2nc(C#N)c(N3CCCCC3)o2)o1,inactive
2,O=C(NCc1ccc(Cl)cc1)c1ccc2c(c1)nnn2C1CCCC1,inactive
3,O=C(Nc1ccc(C(=O)OCc2cc(=O)n3nc(C4CC4)sc3n2)cc1)c1ccc(F)cc1,inactive
4,CC(C)(C)c1ccc(OCC(=O)N2CCC(c3nc4ccccc4s3)CC2)cc1,inactive
5,CCc1ccc(NC(=O)CN2CCSc3ccc(S(=O)(=O)N4CCCC4)cc32)cc1,inactive
6,Cc1oc2ccc(O)c(CN3CCC(C)CC3)c2c1C(=O)Nc1ccccc1,inactive
7,Cc1cccc(NC(=O)CSc2ncc(-c3ccccc3)[nH]2)c1C,inactive
8,Cc1ccc2nc(-c3ccc(O)cc3)c(Nc3ccc4c(c3)OCO4)n2c1,inactive
9,COc1ccc(CCNS(=O)(=O)c2cc(-c3cc(C)no3)ccc2C)cc1OC,inactive
10,CCN(Cc1ccccc1)C(=O)c1cn(-c2cccc(OC)c2)c(=O)c2ccccc12,inactive
11,Cc1ccc(O)c(NC(=O)CCS(=O)(=O)c2nc(-c3ccc4c(c3)OCO4)cc(C(F)(F)F)n2)c1,inactive
12,COC(=O)c1c(NC(=O)C(C)Oc2ccc(Cl)c(C)c2)sc(C)c1C (stereo not given),inactive
13,COc1cccc(OCCn2c(-c3ccc(Br)cc3)nc3ccccc3c2=O)c1,inactive
14,COc1ccc(NC(=O)c2ccco2)cc1NC(=O)COc1ccc(C)c(C)c1,inactive
15,CC(=O)c1ccc(NC(c2ccc(F)cc2)c2nnc(-c3ccccc3)o2)cc1 (stereo not given),inactive
16,Cc1nn2c(=O)cc(COC(=O)c3ccccc3NC(=O)COc3ccccc3C)nc2s1,inactive
17,O=C(CCC(=O)N1CC2CCCN2c2ccccc21)NCc1ccccc1Cl (stereo not given),inactive
18,CC1=C(c2ccc(Cl)cc2)S(=O)(=O)N=C1N1CCN(c2cc(C)ccc2C)CC1,inactive
19,COc1ccc(OC)c2sc(N3CCN(C(=O)C4COc5ccccc5O4)CC3)nc12 (stereo not given),inactive
20,COC(=O)c1ccccc1NC(=O)C(Cc1ccccc1)N1Cc2ccccc2C1=O (stereo not given),inactive

row,Structure (SMILES),Potency
1,Cc1oc(-c2ccccc2F)nc1CN1CCC(C(=O)NCCc2ccc(Cl)cc2)CC1,inactive
2,Cc1cc(Br)ccc1NC(=O)Cn1cnc2sc(C)c(S(=O)(=O)N3CCN(C)CC3)c2c1=O,inactive
3,Cc1cc(C)cc(NC(=O)CSc2oc(-c3ccccc3)nc2S(=O)(=O)c2ccc(Cl)cc2)c1,inactive
4,CC(C)Oc1ccc(CNC(=O)C2CCN(c3nc4ccccc4n(C)c3=O)CC2)cc1,inactive
5,CCc1ccc(NC(=O)CCCc2nnc3n(CCCOC)c(=O)c4sccc4n23)cc1,inactive
6,CCOc1ccc(CNC(=O)CCc2c(C)nn(-c3ccc(N4CCCCC4)nn3)c2C)cc1,inactive
7,CCCN1CCN(CCCNC(=O)c2cnn(-c3ccc(C)cc3)c2-n2cccc2)CC1,inactive
8,CCn1cc2nc(SCc3cccc(F)c3)n(CCc3ccccc3)c(=O)c2n1,inactive
9,COc1cccc(C(=O)Nc2ccc(-c3cc(C(F)(F)F)nn3-c3ccccc3)cc2)c1,inactive
10,NS(=O)(=O)c1ccc(NC(=O)C(=O)Nc2ccc3nc4n(c(=O)c3c2)CCCCC4)cc1,inactive
11,CCCCCn1c(CCCNC(=O)c2ccccc2OC)nc2ccccc21,inactive
12,COc1ccc(CCNC(=O)c2cn(C)c3ccc(S(=O)(=O)N(C)C4CCCCC4)cc3c2=O)cc1OC,inactive
13,CC(C)(C)OC(=O)N1CCC(c2c(C(=O)Nc3ccc4c(c3)OCO4)cnn2-c2ccccc2)CC1,inactive
14,CN(Cc1ccccc1)c1ncnc2onc(-c3ccc(F)cc3)c12,inactive
15,COC(=O)c1ccccc1NC(=O)c1cc(-c2ccccc2O)no1,inactive
16,COc1ccccc1-c1noc(CSc2nnc(-c3ccccc3)n2-c2ccc(C)c(C)c2)n1,inactive
17,O=C(NCc1ccc2c(c1)CCN2C(=O)c1ccccc1)c1ccccc1,inactive
18,O=C(NCCCO)C(=O)Nc1c2c(nn1-c1ccccc1)CSC2,inactive
19,CCOc1ccc(CCNC(=O)c2c(C)oc3ncn(C)c(=O)c23)cc1,inactive
20,CCc1nnc2c3ccccc3nc(N3CCN(c4ccc(C)cc4C)CC3)n12,inactive

row,Structure (SMILES),Potency
1,Cc1ccc(OCCSc2nc(-c3cccs3)nc3cc(=O)[nH]n23)cc1Cl,inactive
2,Cc1c(C)n(Cc2ccc(Cl)cc2)c2ccc(C(=O)NCCc3ccc(S(N)(=O)=O)cc3)cc12,inactive
3,CCc1cccc(NC(=O)CN(c2ccc(C)c(C)c2)S(=O)(=O)c2ccsc2C(=O)OC)c1,inactive
4,COc1ccc2c(c1)C=C(C(=O)NCc1cc(Br)ccc1OC)CO2,inactive
5,Cc1nc2ccccn2c(=O)c1NC(=O)c1c(F)cccc1F,inactive
6,COc1cccc(N2CCN(S(=O)(=O)c3cc(Br)cc4c3N(C(=O)C3CC3)CC4)CC2)c1,inactive
7,Cc1ccc(CN2C(=O)SC(Nc3ccccc3)C2=O)cc1 (stereo not given),inactive
8,O=C(CC1C(=O)N(c2ccccc2)C(=O)N1CCc1cccs1)Nc1ccc(F)cc1 (stereo not given),inactive
9,O=C(CC(c1cccs1)N1Cc2ccccc2C1=O)Nc1ccc(F)c(F)c1 (stereo not given),inactive
10,CC(=O)N1CCCc2cc(S(=O)(=O)N3CCC(C(=O)NCc4ccc(F)cc4)CC3)ccc21,inactive
11,Cn1c(=O)c2c(SCC(=O)N3CCc4ccccc43)nc(-c3ccc(Cl)cc3)nc2n(C)c1=O,inactive
12,COC(=O)c1c(NC(=O)CCCOc2ccccc2)sc2c1CCC(C)C2 (stereo not given),inactive
13,Cc1ccc(-c2nc(Cn3c(=O)cc(-c4ccccc4)c4c(C)nn(C)c43)c(C)o2)cc1,inactive
14,COc1cccc(NC(=O)CN2C(=O)c3ccccc3Sc3ncccc32)c1,inactive
15,CC1=C(C(=O)OCC(C)C)C(c2ccc(OCc3ccccc3)cc2)N2C(=O)CCSC2=N1 (stereo not given),inactive
16,Cc1nn2c(=O)cc(COC(=O)c3cccc(NC(=O)COc4ccccc4Cl)c3)nc2s1,inactive
17,COc1ccccc1CNC(=O)NCc1noc2ccc(C)cc12,inactive
18,CCCCOc1ccc(NC(=O)c2cc3c(n(-c4ccc(Cl)cc4)c2=O)CCCC3=O)cc1,inactive
19,CCOC(=O)C1CCCN(CC(=O)Nc2cc(C)c3c(=O)oc4ccccc4c3n2)C1 (stereo not given),inactive
20,COc1cc(CNC(=O)c2cc3n(n2)CCCN(Cc2cccc(F)c2)C3=O)cc(OC)c1OC,inactive
